The source of these data is PubChem BioAssay.

“And” between values parts separate entries of the source, which are not always exact repeats. Equal entries are not always repeated. Values without a mark were called inactive. No rule for the calls is given here.

In the assay the test system is Aerobactin synthetase IucA (Klebsiella pneumoniae, hypervirulent). The assay can be described thus: biochemical IucA inhibition screen of LOPAC library by absorbance (AID 1346212).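 Also: 100% = no compound wells and 0% = no enzyme wells.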 Conditions: IucA enzyme assay, absorbance (OD) readout; hits give low values;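 tested at 8 µM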.
Take `O=C1Cc2c([nH]c3ccc(Br)cc23)-c2ccccc2N1`: the remaining activity was 125%.
In the case of `CCCCOC(=O)NS(=O)(=O)c1sc(CC(C)C)cc1-c1ccc(Cn2c(CC)nc3c(C)cc(C)nc32)cc1`, the remaining activity was 116%.
For the compound `CN(C)CCCO[C@@H]1[C@H]2OC(C)(C)O[C@H]2O[C@@H]1[C@H](O)CO`, the remaining activity is 113%.
For `COc1ccc2c(c1)CC[C@@H]1[C@@H]2CC[C@]2(C)[C@@H](NCCCCCCN3C(=O)C=CC3=O)CC[C@@H]12` the value was 111%; for `CCc1cccc(N(C)C(N)=Nc2cccc3ccccc23)c1`, 96.2%; for `COc1ccc(NC=O)c(C(=O)CCNC(C)=O)c1`, 95%.
With `COc1cccc(NC(=O)/C=C/c2ccc(Cl)cc2)c1`, the remaining activity is 101%.
For `CC(C)NC[C@H](O)c1ccc(O)c(O)c1`, the remaining activity was 108% and 104%.
As to `Cn1cc(C(F)(F)F)nc1-c1ccc(OCC(O)CNCCOc2ccc(O)c(C(N)=O)c2)cc1` (centres undefined), the remaining activity is 96.8%.
`COc1ccccc1N1CCN(CCCNc2cc(=O)n(C)c(=O)n2C)CC1`: the remaining activity was 97%.
Regarding `CC(C)Cc1ccc([C@H](C)C(=O)O)cc1`, the remaining activity was 111%.
Take `COc1ccccc1CNCCCCCCNCCCCCCCCNCCCCCCNCc1ccccc1OC`: the remaining activity was 91.3%.
As to `O=c1ccc2c(OCCCCc3ccccc3)c3ccoc3cc2o1`, the remaining activity was 123%.
For `Nc1nccc2c1ncn2[C@@H]1O[C@H](CO)[C@@H](O)[C@H]1O`, the remaining activity was 95.9%.
For `O=C(O)CCC(C(=O)O)N1C(=O)c2ccccc2C1=O` (centres undefined) the value was 121%; for `CN(C)CC[C@@H](c1ccc(Br)cc1)c1ccccn1`, 88.6%.
Regarding `CC(C)[C@H]1c2ccc(F)cc2CC[C@@]1(CCN(C)CCCc1nc2ccccc2[nH]1)OC(=O)C1CC1`, the remaining activity was 118%.
Consider `CCOC(=O)C12CC1/C(=N\O)c1ccccc1O2` (centres undefined), for which the remaining activity was 108%.
On to `CC(C)(C)c1ccc(S(=O)(=O)/C=C/C#N)cc1`, for which the remaining activity was 119%.
The same measure for `COc1nc(C)nc(Cl)c1NC1=NCCN1`: 119%; for `CCCCCCCC/C=C\CCCCCCCC(=O)NCCO`: 98.7%.
With `C[C@H]1C[C@H]2[C@@H]3CCC4=CC(=O)C=C[C@]4(C)[C@@]3(F)[C@@H](O)C[C@]2(C)[C@@]1(O)C(=O)CO`, the remaining activity is 114%.
`C[C@@](Cc1ccc(O)c(O)c1)(NN)C(=O)O`: the remaining activity is 81.8%.
For `COc1ccc2c(c1)c(CC(=O)O)c(C)n2Cc1ccc(F)cc1`, the remaining activity is 101%.
For `CCCNC[C@H](O)COc1ccccc1C(=O)CCc1ccccc1` the value was 91.3%; for `Cc1cccc(C)c1NC(=O)C(C)N` (centres undefined), 95.4%; for `CN1C2CCC1CC(NC(=O)c1nn(C)c3ccccc13)C2` (centres undefined), 107%.
As to `CCCCCC[C@@H]([C@@H](C)O)n1cnc2c(N)ncnc21`, the remaining activity is 99.4%.
For `CC(C)(C)c1ccc(/C=C/C(=O)Nc2ccc3c(c2)OCCO3)cc1`, the remaining activity was 107%.
As to `CCOC(=O)C1=C(C)NC(C)=C(C(=O)OC)C1c1cccc([N+](=O)[O-])c1` (centres undefined), the remaining activity was 112%.
On to `O=C(N[C@@H](Cc1ccccc1)C(=O)CCl)OCc1ccccc1`, for which the remaining activity was 111%.
With `O=C(Nc1nc2ccccc2n1CCN1CCOCC1)c1cccc([N+](=O)[O-])c1`, the remaining activity is 120%.
Take `C[C@]12CC[C@@H]3c4ccc(O)cc4CC[C@H]3[C@@H]1CC[C@@H]2O`: the remaining activity is 99.8%.
For `CC1=C(/C=C/C(C)=C/C=C/C(C)=C/C=C/C=C(C)/C=C/C=C(C)/C=C/C2=C(C)C(=O)[C@@H](O)CC2(C)C)C(C)(C)C[C@H](O)C1=O` the value was 107%; for `Cc1[nH]c(=O)c(C#N)cc1-c1ccc2nccn2c1`, 112%.
Turning to `NC(=S)c1ccc[n+]([C@@H]2O[C@@H](COP(=O)([O-])OP(=O)(O)OC[C@H]3O[C@@H](n4cnc5c(N)ncnc54)C(OP(=O)(O)O)[C@H]3O)C(O)C2O)c1` (some centres undefined), the remaining activity was 97.1%.
`CC(=O)C(C)=O`: the remaining activity was 97%.
As to `CNC(=O)[C@H]1O[C@@H](n2cnc3c(N)ncnc32)C(O)[C@H]1O` (some centres undefined), the remaining activity is 129%.
As to `N[C@H](C(=O)O)[C@H](O)C(=O)O`, the remaining activity is 106%.

One may read the remaining activity as the signal under treatment as a percentage of the control signal.
